# MEKK3 PB1 HTS: MEKK3-MEK5 PB1 interaction, increase or decrease; binding response (% of control), % at 10 µM; 1.4% of 290,000 active; bead-based flow cytometry, Alexa488-MEK5 binding to MEKK3; actives lie on both sides; 0 = blocked by unlabeled MEK5, 100 = vehicle; Q99759;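 active = binding response more than 3 SD above or below the average of its plate-row segment, actives on both sides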;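 note: Alexa488 bead fluorescence after subtracting the streptavidin-only scavenger bead signal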
# PREPL inh: inhibits the human prolyl oligopeptidase-like enzyme | 0.68% of 320,000 active | recombinant PREPL, fluorescence polarization activity-based probe | inhibition, % at 5.96 µM | Q4J6C6; in the data active = inhibition above about 43%;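 note: 0% = enzyme with DMSO and 100% = wells lacking enzyme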
# ATG4B inhibitor: blocks human ATG4B protease cleavage of LC3 substrate; Q9Y4P1; ATG4B cleavage of LC3-PLA2, NBD-HPC fluorescence, 1 h; inhibition, % at 8.33 µM; 0.51% of 340,000 active; AID 504462; in the data active = inhibition above about 40%
# MEKK2mut PB1 HTS: signal of MEK5 binding to mutant human MEKK2 PB1 domain; 0.35% of 290,000 active; percent response, % at 10 µM; AID 1530; bead flow cytometry, Alexa488-MEK5 binding to MEKK2 mutant; in the data active = percent response above about 24%, passing the limit was not always enough
# UBC13 polyUb: human UBC13 polyubiquitination inhibition; P61088; UBC13 polyubiquitin chain formation, TR-FRET; inhibition, % at 20 µM; 0.47% of 330,000 active; in the data active = inhibition above about 45%, passing the limit was not always enough
# Target sequence (P61088 whole entry, looked up): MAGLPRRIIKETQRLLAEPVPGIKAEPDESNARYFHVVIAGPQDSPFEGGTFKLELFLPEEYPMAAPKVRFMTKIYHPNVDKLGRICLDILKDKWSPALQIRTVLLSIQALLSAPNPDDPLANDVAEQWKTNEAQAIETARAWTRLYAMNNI
# MEKK2wt PB1 HTS: raises or lowers MEK5 binding to wildtype human MEKK2 PB1 domain | Q9Y2U5 | bead flow cytometry, Alexa488-MEK5 binding to MEKK2 WT; actives lie on both sides | binding response (% of control), % at 10 µM | 1.1% of 290,000 active | AID 1531; in the data active = binding response below about 67% or above about 130%
# ATG4B confirm: ATG4B (human) inhibition, single-dose confirmed; shares compounds with ATG4B inhibitor; ATG4B protease fluorescent substrate cleavage assay; inhibition, % at 8.33 µM; 92% of 320 active; AID 504757; in the data active = inhibition above about 39%
# PLA2 ctr: inhibits human PLA2, flagging false ATG4B inhibitors | AID 588402 | inhibition, % at 8.33 µM | 66% of 1,600 active | shares compounds with ATG4B inhibitor | purified PLA2, NBD-C6-HPC fluorescence, 45 min; in the data active = inhibition above about 50%
# Target sequence (P04054 whole entry, looked up): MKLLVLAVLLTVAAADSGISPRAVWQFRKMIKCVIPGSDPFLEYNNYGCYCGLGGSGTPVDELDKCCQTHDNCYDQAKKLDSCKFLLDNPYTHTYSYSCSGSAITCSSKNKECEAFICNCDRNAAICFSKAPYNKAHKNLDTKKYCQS
# * hit, by the source's call; ? = inconclusive; · = no result shown. Sampled rows, rich in hits. Any-hit rate of the full collection: about 3.1%.
SMILES,MEKK3 PB1 HTS,PREPL inh,ATG4B inhibitor,MEKK2mut PB1 HTS,UBC13 polyUb,MEKK2wt PB1 HTS,PLA2 ctr,others
OC(COc1ccc2ccccc2c1)CN1CCCC1 (stereo not given),90.0,-38.5,3.4,2.0,10.0,102.0,·,
O=C(CN(Cc1ccccc1)C(=O)CCC(=O)Nc1ccccn1)NCc1ccc(F)cc1,101.0,9.8,2.6,4.0,0.0,98.0,·,
Cc1ccc2nc3c(c(Nc4ccc5c(c4)OCCO5)c2c1)CCC3,93.0,10.7,42.0*,-2.0,0.1,105.0,36.6,ATG4B confirm=64.7*
Cc1ccnc(NC(=O)c2cc(-c3ccc(Cl)s3)nc3ccccc23)c1,·,5.0,6.1,·,?,·,·,
COc1ccc(C(=O)/C=C/c2ccc(OCc3ccccc3)cc2)cc1CSCC(=O)O,99.0,·,48.8*,-3.0,-22.0,92.0,69.2*,
N#CCC(=O)Nc1ccc(C(=O)OCC(=O)N=c2sccn2Cc2ccccc2Cl)cc1,·,-89.0,41.2*,·,-4.8,·,56.9*,
O=C(COC(=O)c1ccc(O)cc1O)N=c1sccn1Cc1ccccc1Cl,·,-43.0,42.9*,·,11.1,·,56.6*,
Fc1ccc(C2=Nc3cccc4cccc(c34)N2)cc1,99.0,10.2,20.2,-5.0,-49.5,98.0,·,
O=C(CN1CCCCC1)Nc1ccccc1-c1ccccc1,83.0,11.0,46.0*,-7.0,-9.7,86.0,59.2*,
O=c1cc(-c2ccccc2Cl)oc2c(NS(=O)(=O)c3cccs3)ccc(O)c12,84.0,-14.5,57.3*,4.0,3.9,104.0,73.9*,
O=C(Nc1ccc(Br)cc1)c1ccccc1Br,100.0,-8.1,0.3,0.0,-2.5,101.0,·,
Cc1ccc(-n2cccc2/C=C2\C(=N)N3N=C(c4ccco4)SC3=NC2=O)cc1,85.0,1.3,78.1*,-4.0,-14.0,90.0,62.0*,
c1csc(-c2nc3c4ccccc4c4ccccc4c3[nH]2)c1,109.0,15.0,-11.1,8.0,18.5,116.0,·,
Cc1ccc(N=C2SC(C(=O)Nc3ccc(OC(F)(F)F)cc3)C(N)=C2C(=O)Nc2c(C)cc(C)cc2C)cc1 (stereo not given),106.0,-6.6,61.9*,10.0,·,103.0,61.5*,
COc1ccccc1/C=C/C(=O)NCC(=O)N/N=C/c1cc(Br)ccc1OC,101.0,17.0,-1.9,-3.0,0.0,95.0,·,
O=C(CCNC(=O)N1CCn2c1nc1ccccc12)NCc1ccccc1Cl,103.0,2.4,7.1,1.0,5.5,105.0,·,
CN1CCN(CC(O)COC(c2ccc(Cl)cc2)c2ccc(Cl)cc2)CC1 (stereo not given),100.0,-1.9,-7.8,7.0,12.5,125.0,·,
CC12CCC3c4cc(CN5CCOCC5)c(O)cc4CCC3C1CCC2=O (stereo not given),·,·,-4.2,·,·,·,·,
CN1CCN(C2Cc3cc(F)ccc3Sc3ccc(Cl)cc32)CC1 (stereo not given),·,-0.9,-6.4,·,12.9,·,·,
O=C(NCCC(=O)N1CCN(c2ccccn2)CC1)c1ccc(Cl)cc1,·,-8.1,2.3,·,14.6,·,·,
Cc1nc2c3ccccc3n(Cc3ccccc3F)c2s1,100.0,9.0,5.5,-2.0,5.3,95.0,·,
O=C1/C(=C\c2cc(Cl)c(O)c(Cl)c2)SC(=S)N1Cc1ccccc1,97.0,·,44.5*,2.0,·,102.0,60.4*,
COC(=O)/C=C1\S/C(=N/N=C/c2ccc(Cl)cc2)NC1=O,87.0,9.1,-3.7,-12.0,-75.8,86.0,·,
CC1=Nc2ccccc2/C1=C/c1sc(=S)n(-c2cccc(C(=O)O)c2)c1O,99.0,·,59.6*,-5.0,·,89.0,85.2*,
CCc1nc(N2CCN(S(C)(=O)=O)CC2)c2c3c(sc2n1)CCCC3,100.0,-0.5,46.9*,-12.0,-5.2,85.0,49.5,
